# Assay outcomes as filed in PubChem.
# PostGolgi ctrl: growth of the yeast control strain, post-Golgi counter-screen; efflux-deficient yeast background strain, growth absorbance A615, 16 h; inhibition, % at 10 µM; 98,000 compounds, 5% hits; AID 738
# CYP2C9 inh: human CYP2C9 inhibition | P11712 | CYP2C9 Supersomes, luciferin-H conversion, luminescence | 96,000 compounds, 20% hits | inhibition, % at 5 µM;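 active means blocking of liver enzyme CYP2C9 beyond about 50% at 5 µM, limit read from the data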
# CYP2C9 activ: CYP2C9 (human) activation | AID 1024 | P11712 | activation factor at 5 µM | 96,000 compounds, 1.4% hits | recombinant CYP2C9, luciferin-H conversion, luminescence; hits give high values; factor 1 = untreated enzyme, 0 = blocked;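 active means activation factor of 2 or more for CYP2C9 at a 5 µM dose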;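 further: 0 = sulfaphenazole-blocked wells and 1 = vehicle-only wells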
# CYP2C19 inhib: human CYP2C19 inhibition | P33261 | CYP2C19 Supersomes, luciferin-H EGE luminescence, 30 min | inhibition, % at 5 µM | 96,000 compounds, 21% hits;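 active means CYP2C19 inhibition above a set limit at 5 µM in the primary screen, cut at about 50% in these data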;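 further: plate controls were negative control wells for no effect and 2.5 mM tranylcypromine positive control for full effect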
# Target sequence (P33261 whole entry, looked up): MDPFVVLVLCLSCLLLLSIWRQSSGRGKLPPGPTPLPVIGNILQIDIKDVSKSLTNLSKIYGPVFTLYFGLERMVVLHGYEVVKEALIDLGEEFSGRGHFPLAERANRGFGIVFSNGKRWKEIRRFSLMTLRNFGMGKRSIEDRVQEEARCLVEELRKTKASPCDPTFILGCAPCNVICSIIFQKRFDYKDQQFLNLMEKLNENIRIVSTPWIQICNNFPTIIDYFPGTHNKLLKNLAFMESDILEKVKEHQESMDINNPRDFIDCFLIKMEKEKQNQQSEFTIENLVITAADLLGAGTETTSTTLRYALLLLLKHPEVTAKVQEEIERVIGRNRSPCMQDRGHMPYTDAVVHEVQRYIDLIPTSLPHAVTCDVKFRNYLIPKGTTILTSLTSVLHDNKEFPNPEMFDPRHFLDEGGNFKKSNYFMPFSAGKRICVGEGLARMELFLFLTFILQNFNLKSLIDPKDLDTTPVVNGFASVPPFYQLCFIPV
# PostGolgi yeast: growth inhibition of a yeast mutant, post-Golgi transport screen; post-Golgi transport phenotypic cell assay; inhibition, % at 10 µM; 98,000 compounds, 0.9% hits; AID 739;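 further: yeast cells grown in 1536-well plates; yeast grown about 18 h at 30C before absorbance read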
# CYP2C19 activ: cytochrome P450 2C19 (human) activation; recombinant CYP2C19, luciferin-H EGE luminescence; hits give high values; 0 = fully inhibited enzyme, 1 = untreated enzyme; activation factor at 5 µM; 96,000 tested, under 10 active; AID 1025; P33261;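 active means activation factor of at least 2 at 5 µM in the primary screen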;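 further: 0 = wells with 2.5 mM tranylcypromine and 1 = vehicle-only wells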
# * = called active by the depositor; / = no result shown. A selection: hits, their analogues and other compounds. The true share with any hit is near 32%. Unless noted, no stated cut-off is given here; in the data, active means inhibition above about 30%; inactive means the rest.
SMILES,PostGolgi ctrl,CYP2C9 inh,CYP2C9 activ,CYP2C19 inhib,PostGolgi yeast,CYP2C19 activ
CCOc1ccc(S(=O)(=O)N2CCN(C(=O)c3sccc3C)CC2)cc1,5,32,0.7,74*,-1,0.3
C/C(=N/NC(=O)c1cc(C2CC2)[nH]n1)c1cccs1,3,4,1,25,1,0.7
O=C(NCCO)c1scc2c1OCCO2,-1,-17,1.2,-8,-7,1.1
COc1cnc(-c2ccccn2)nc1Sc1c(Cl)cccc1Cl,17,-7,1.1,-5,15,1.1
COc1ccc(-c2noc(-c3cc(C)cc(C)c3)n2)cc1OC,-2,-77,1.8,8,2,0.9
CCOC(=O)C1CCCN(c2nc3ccccc3nc2C(C#N)C(=O)OCC)C1 (stereo unspecified),21,96*,0,93*,4,0.1
COc1cccc(C(=O)Nc2cc(C(F)(F)F)ccc2Cl)c1,1,-174,2.7*,32,2,0.7
CC(=O)N(CC(C)(C)CC=C(C)C)c1ccccc1,/,13,0.9,52*,/,0.5
CC(C)N=Cc1c(O)[nH]c2ccccc12,0,54*,0.5,5,16,0.9
OCCN(CCO)c1ncnc2c1sc1nc(N3CCOCC3)c3c(c12)CCCC3,4,89*,0.1,81*,-9,0.2
CCn1c(-c2ccc(N)cc2)nc2ccccc21,15,-8,1.1,22,3,0.8
COc1ccc(OC)c(C(=O)CSc2nnc(-c3ccc(OC)c(OC)c3)o2)c1,-6,-26,1.3,-8,0,1.1
C=CCOc1cccc(C2C(C(=O)c3ccco3)=C(O)C(=O)N2CCN(CC)CC)c1 (stereo unspecified),6,-11,1.1,17,-7,0.8
Oc1ccccc1C1N=C(c2ccccc2)NC(c2ccccc2)=N1,-1,31,0.7,10,8,0.9
CCN(CC(=O)Nc1ccc(OC)c(OC)c1)S(=O)(=O)c1ccc(C)cc1,6,12,0.9,10,10,0.9
CCc1cc2cc(C)ccc2nc1SCC(=O)N1CCN(C(=O)c2ccco2)CC1,11,70*,0.3,41,-3,0.6
Cc1cc(C)n2nc(C(=O)Nc3ccc(S(=O)(=O)N4CCCCC4)cc3)nc2n1,12,14,0.9,7,-7,0.9
CCC(C)(C)NC(=O)CN(Cc1cccs1)C(=O)CCC(=O)Nc1nccs1,14,14,0.9,25,-3,0.8
O=C(COC(=O)C1CC2C=CC1C2)NCc1ccco1 (stereo unspecified),-4,16,0.8,64*,-3,0.4
CC(=O)Nc1cc(C(=O)N2CCCC2)ccc1S(=O)(=O)c1ccc(Cl)cc1,7,6,0.9,-3,9,1
Cc1cccc(C)c1NC(=O)N1C(C(=O)O)CSC1C(=O)O (stereo unspecified),1,-19,1.2,-21,-1,1.2
CC(=O)OC1c2ccccc2C(=O)N1Cc1ccccc1 (stereo unspecified),-1,-17,1.2,51*,-2,0.5
O=C(NCCc1ccccc1)c1ccncc1,1,38,0.6,78*,-5,0.2
CC(C)c1ccc(NC(=O)C2CCCN(S(=O)(=O)c3cnc[nH]3)C2)cc1 (stereo unspecified),3,62*,0.4,62*,7,0.4
Cc1ccc(NC(=O)C2CCN(S(=O)(=O)c3cccc4cccnc34)CC2)nc1,32*,-46,1.5,68*,3,0.3
SMILES,PostGolgi ctrl,CYP2C9 inh,CYP2C9 activ,CYP2C19 inhib,PostGolgi yeast,CYP2C19 activ
COc1ccc(C(=O)Nc2ccc(Cl)cc2C(=O)NCc2ccco2)cc1OC,12,63*,0.4,29,-4,0.7
COc1cc(C2C(C#N)=C(N)Oc3cc(C)oc(=O)c32)cc2c1OCO2 (stereo unspecified),-5,54*,0.5,20,7,0.8
CCNc1nc(SCCOc2ccc(C)cc2)nc(N(C)C)n1,8,2,1,12,-10,0.9
Cc1cc(C)cc(NC(=O)c2nccnc2C(=O)O)c1,4,18,0.8,18,-6,0.8
COc1ccc(-c2nc(CCNC(=O)c3cccs3)cs2)cc1,26,76*,0.2,40,10,0.6
Cc1ccccc1NC(=O)c1ccc(CN2CCc3ccccc3C2)cc1,12,27,0.7,32,-3,0.7
CC(C(=O)OCn1nnc2ccccc2c1=O)N1C(=O)c2ccccc2C1=O (stereo unspecified),27,-7,1.1,-7,9,1.1
COc1ccc(C(=O)NCCc2nnc(SCC(=O)Nc3ccccc3C(C)C)n2C)cc1,-1,30,0.7,44,2,0.6
CC(=O)c1c(OC(=O)c2ccccc2)c2ccccc2n1C,22,3,1,33,15,0.7
